High-throughput results deposited in PubChem by several laboratories.
PfHsp90 set2 = growth inhibition of PfHsp90-expressing yeast, primary screen, antimalarial PfHsp90 inhibitor project, S. cerevisiae, BacTiter-Glo luminescence, single point, set 2. hit rate 0.32% among 310,000. inhibition, % at 9.4 µM. BacTiter-Glo ATP, 48 h; yeast lacking PDR1 and PDR3 efflux regulators. AID 504621, 2011;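 active = every replicate shows inhibition above about 80%, whatever the replicate mean, limit read from the data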
NALP1 inh = NALP1 inflammasome inhibitors in reconstituted yeast, colorimetric, S. cerevisiae, triplicate retest. S. cerevisiae NALP1/ASC/caspase-1 growth, X-gal OD620, 72 h. inhibition, % at 10 µM. hit rate 0.61% among 280,000. AID 2071, 2009; in the data active = inhibition mostly above about 24%, no sharp cut-off; inactive = mostly below about 32%
SKKanGAS inh = S. pyogenes SKKanGAS growth inhibitors in kanamycin, primary screen, streptokinase expression inhibitor project, SKKanGAS strain, BacTiter-Glo luminescence. 6 h. inhibition, % at 7.5 µM. hit rate 1.3% among 300,000;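 active = mean replicate score, as percent of positive control median, at least 50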;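 note: strain carries kanamycin resistance gene driven by streptokinase promoter and grows in 40 µg/ml kanamycin; loss of luminescence reflects streptokinase promoter inhibition or plain growth inhibition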
TIM10 inh = growth inhibitors of isogenic TIM10 control yeast, primary screen, counter-screen for tim10-1 yeast inhibitor project, luminescence, uHTS | S. cerevisiae TIM10 strain growth, BacTiter-Glo luminescence, 24 h | inhibition, % at 10 µM | hit rate 1.4% among 330,000 | AID 463195, 2010;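 active = inhibition of 40% or more at the single tested concentration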;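 note: wild-type TIM10 isogenic control strain grown at permissive 25 °C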
tim23-1 inh = growth inhibitors of tim23-1 mutant yeast, primary screen, luminescence, uHTS | hit rate 1.3% among 330,000 | inhibition, % at 20 µM | S. cerevisiae tim23-1 growth, BacTiter-Glo luminescence, 24 h;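 active = growth inhibition of the mutant yeast at or above 50%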;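 note: temperature-sensitive mutant grown at 25 °C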
tim10-1 inh = growth inhibitors of tim10-1 mutant yeast, primary screen, luminescence, uHTS; inhibition, % at 20 µM; S. cerevisiae tim10-1 ts strain growth, BacTiter-Glo, 24 h; hit rate 2.2% among 330,000;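 active = inhibition of at least 40%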;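 note: mutant grown at 25 °C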
tim10-1 confirm = growth inhibitors of tim10-1 mutant yeast, confirmation, single concentration, luminescence, S. cerevisiae. shares compounds with tim10-1 inh. S. cerevisiae tim10-1 ts strain growth, BacTiter-Glo, 24 h. inhibition, % at 20 µM. hit rate 56% among 7,400;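 active = inhibition of yeast growth at or above a set limit in either of two repeat tests at 20 µM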;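 note: tim10-1 mutant grown at permissive 25 °C to find synthetic lethal compounds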
TIM10 conf = growth inhibitors of wild-type TIM10 yeast, confirmation, counter-screen for tim10-1 synthetic lethality project, single concentration, luminescence, S. cerevisiae. shares compounds with TIM10 inh. S. cerevisiae tim10 strain growth, BacTiter-Glo luminescence, 24 h. inhibition, % at 10 µM. hit rate 63% among 4,600. AID 463215, 2010;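 active = inhibition of yeast growth at or above a set limit in either of two replicates at 10 µM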; note: this counterscreen used the strain with wild-type TIM10
tim23-1 confirm = tim23-1 mutant yeast growth inhibitors, confirmation, luminescence, single concentration; shares compounds with tim23-1 inh; S. cerevisiae tim23-1 growth, BacTiter-Glo luminescence, 24 h; inhibition, % at 20 µM; hit rate 83% among 4,400; AID 463218, 2010;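 active = inhibition above about 39% in either of two replicate wells at 20 µM, limit read from the data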;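 note: temperature-sensitive tim23-1 mutant grown at 25 °C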
Of the large screens only hits and unclear results are named; the others gave an inactive call (follow-up assays come after a bar, where shown); ! = not confirmed by another sample. In the library only some 4.8% were active in any assay of this set; here they are far more common.

COc1ccccc1NC(=O)c1ccc([N+](=O)[O-])o1	TIM10 inh 47.2, tim23-1 inh 78.6, tim10-1 inh 66.3 (no result: PfHsp90 set2, NALP1 inh) | tim10-1 confirm 56.2 | TIM10 conf 45.8 | tim23-1 confirm 72.3
Cc1ccc(C(C)C)cc1NC(=O)Nc1ccc([N+](=O)[O-])cc1	SKKanGAS inh 88, TIM10 inh 69, tim23-1 inh 75, tim10-1 inh 76 | tim10-1 confirm 79 | TIM10 conf 67 | tim23-1 confirm 83
N#C/C(=C/c1ccncc1)c1nc2ccccc2s1	TIM10 inh 69.7, tim23-1 inh 80.0, tim10-1 inh 59.5 | tim10-1 confirm 40.1 | TIM10 conf 67.2 | tim23-1 confirm 78.6
Cc1cc(-c2ccc(N=Nc3c(S(=O)(=O)O)cc4cc(S(=O)(=O)O)cc(N)c4c3O)c(C)c2)ccc1N=Nc1c(S(=O)(=O)O)cc2cc(S(=O)(=O)O)cc(N)c2c1O	TIM10 inh 55, tim23-1 inh 72, tim10-1 inh 65 (no result: PfHsp90 set2, NALP1 inh, SKKanGAS inh) | tim10-1 confirm 66 | TIM10 conf 47 | tim23-1 confirm 77
O=C(ONC1=NCCCCC1)c1cccc([N+](=O)[O-])c1	TIM10 inh 82.3, tim23-1 inh 78.0, tim10-1 inh 60.6 | tim10-1 confirm 37.7 | TIM10 conf 89.7 | tim23-1 confirm 68.8
CCn1ncc(Br)c1C(=O)NC(C)c1ccccc1 (stereo unspecified)	none
O=C(CCn1nnc2ccccc2c1=O)N[C@@H](Cc1ccccc1)C(=O)O	none (no result: PfHsp90 set2)
CCNC(=S)NNC(=O)c1cc(-c2ccc(OCC)cc2)nc2ccccc12	tim23-1 inh 77.6, tim10-1 inh 86.1 (no result: PfHsp90 set2) | tim10-1 confirm 65.8 | tim23-1 confirm 86.2
O=C1CC(N2CCN(c3ccc(O)cc3)CC2)C(=O)N1c1ccc2c(c1)OCO2 (stereo unspecified)	none
CC1=NN(C(N)=S)C(=O)C1N=Nc1cccc(Cl)c1C (stereo unspecified)	tim23-1 inh 57, tim10-1 inh 43 | tim10-1 confirm 43 | tim23-1 confirm 62
COC(=O)c1cc(=O)cc(C(=O)OC)o1	none
CCOC(=O)C1=C(Cc2ccc(F)cc2)C(=O)c2ccccc2C1=O	TIM10 inh 63.7, tim23-1 inh 65.7, tim10-1 inh 56.6 | tim10-1 confirm 67.5 | TIM10 conf 56.8 | tim23-1 confirm 70.9
C[N+]1=C2CCCCCN2C(O)(c2ccccc2)C1 (stereo unspecified)	none
Cc1ccc(O)c(N=Cc2cc(Cc3ccccc3)cc([N+](=O)[O-])c2O)c1	PfHsp90 set2 100.9, tim23-1 inh 51.4, tim10-1 inh 52.1 | tim10-1 confirm inactive | tim23-1 confirm 61.1
COc1cccc(Nc2ccc([N+](=O)[O-])c3nonc23)c1	tim23-1 inh 70.2, tim10-1 inh 57.2 | tim10-1 confirm inactive | tim23-1 confirm 78.5
CCOC(=O)c1cc2nc(Nc3ccc(OC)cc3)sc2s1	none
COc1ccccc1OCc1cc(C(=O)N2CC3C[C@@H]4CC2C[C@H](C3)C4)no1	none
CCCCCCCCCCCCCCCCn1cc[n+](C)c1	PfHsp90 set2 129.1, NALP1 inh 93.6!, SKKanGAS inh 113.6, TIM10 inh 66.8!, tim23-1 inh 55.5, tim10-1 inh 93.4 | tim10-1 confirm 52.7 | TIM10 conf 58.2 | tim23-1 confirm 63.0
COc1ccccc1-c1nnc(C2CCN(S(=O)(=O)c3cccc([N+](=O)[O-])c3)CC2)o1	none
CNC(=O)c1nc(C)n(-c2ccc(Cl)cc2Cl)n1	none
COc1ccc(CN2CCN(C(=O)c3ccc(S(=O)(=O)N4CCCCCC4)cc3)CC2)cc1	none (no result: PfHsp90 set2, NALP1 inh, SKKanGAS inh)
COc1cc([N+](=O)[O-])ccc1NC(=S)Nc1cccc(C(=O)O)c1	none
Cc1nn(-c2cccc(C(F)(F)F)c2)c(Cl)c1/C=N/Nc1cccc(C(=O)O)c1	none (no result: TIM10 inh, tim23-1 inh, tim10-1 inh)
O=C(COC(=O)c1ccc2c(c1[N+](=O)[O-])C(=O)c1ccccc1C2=O)NC1CC1	TIM10 inh 60.1, tim23-1 inh 75.9, tim10-1 inh 79.7 (no result: SKKanGAS inh) | tim10-1 confirm 63.8 | TIM10 conf 45.7 | tim23-1 confirm 73.2
Cc1ccc(Nc2nc(-c3c(C)nc4ccccn34)cs2)cc1	TIM10 inh 58, tim23-1 inh 54, tim10-1 inh 51 | tim10-1 confirm 32 | TIM10 conf 58 | tim23-1 confirm 43
CN1C(=O)/C(=C/c2ccc(O)c([N+](=O)[O-])c2)N(C)C1=S	none
CCOc1ccccc1/C=N/NC(=O)c1nnn(-c2nonc2N)c1CN1CCCCCC1	none (no result: NALP1 inh)
Cc1c(C(=O)N(Cc2ccccc2)C(C)C)cnn1-c1ccccc1	none (no result: NALP1 inh)
CC12CCC(C/C1=N/OC(=O)c1cccc([N+](=O)[O-])c1)C2(C)C (stereo unspecified)	TIM10 inh 61.8, tim23-1 inh 69.8, tim10-1 inh 42.1 | tim10-1 confirm 66.4 | TIM10 conf 72.0 | tim23-1 confirm 74.8
COc1ccc(S(=O)(=O)CC(=O)c2cc3cccc(C)c3oc2=O)cc1	tim23-1 inh 65.3, tim10-1 inh 53.0 | tim10-1 confirm inactive | tim23-1 confirm 56.8
CCN(CC)c1nc(-c2ccccn2)nc(-c2ccccc2)c1C#N	TIM10 inh 60, tim23-1 inh 58, tim10-1 inh 58 | tim10-1 confirm 51 | TIM10 conf 65 | tim23-1 confirm 53
C=C1SC(=Nc2c(C)cc(C)cc2C)N(C(=O)c2sc3ccccc3c2Cl)C12CCCCC2	none
CC1CC(C)CN(CCCNC(=O)CN2C(=O)CSc3ccc(S(=O)(=O)N4CCCCC4)cc32)C1 (stereo unspecified)	none
O=C(C1CCC(=O)N(C2CCCC2)C1)N1CCC(Oc2cccc(F)c2)CC1 (stereo unspecified)	none
c1ccc(-c2cccc(-c3ccccn3)n2)nc1	PfHsp90 set2 145.9, NALP1 inh 51.2, tim23-1 inh 57.5, tim10-1 inh 60.1 | tim10-1 confirm 43.0 | tim23-1 confirm 57.3
CC(C)(C)c1ccc(S(=O)(=O)N2CCN(CCC#N)CC2)cc1	tim23-1 inh 51, tim10-1 inh 50 (no result: PfHsp90 set2) | tim10-1 confirm inactive | tim23-1 confirm inactive
CCS(=O)(=O)N1CCN(C(=O)c2ccccc2[N+](=O)[O-])CC1	none
Cc1ccc2c(c1)COc1c3ccc(C(=O)N4CCCCC4)cc3nn1-2	none
